Here are results for six compounds from PubChem BioAssay.

Activity calls are given as the source filed them.

One assay has as its target Albumin (Bos taurus) (UniProt P02769). In words: bovine serum albumin binders on microarray, profiling panel, artefact control for SMM control protein annotation, biochemical, small-molecule microarray, Alexa647 label, 635/667 nm fluorescence (AID 1118).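 Note: score merges 667 nm emission intensity and signal-to-noise per printed compound spot.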 The settings on record: BSA-A647 binding, fluorescence 635 nm, higher = more signal.
A short description of assay [1]: small-molecule microarray binders of probe aXIP, primary screen, biochemical, NeuroSMM set, 635/667 nm fluorescence (AID 1119).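 Note: probe is the protein aXip251-270 applied at 1 µg/mL to compound-printed slides; binding of probe to printed compounds measured as 667 nm fluorescence plus signal to noise.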 The settings on record: higher = more signal, called active from +8 up or from −8 down.
A short description of assay [2]: small-molecule binders of probe aNOTCH3, primary screen, biochemical, small-molecule microarray, 635/667 nm fluorescence (AID 1120).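 Note: probe is a biotin-tagged antibody raised against NOTCH3 rather than NOTCH3 protein; score merges spot fluorescence near 667 nm with spot signal to noise.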 The settings on record: higher = more signal.
Assay [3] can be described thus: small-molecule binders of probe aNOTCH2, primary screen, biochemical, small-molecule microarray, 635/667 nm fluorescence (AID 1121).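 Note: score merges feature fluorescence read at 667 nm with its signal to noise.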 The settings on record: higher = more signal.
In assay [4] the target is Carbonic anhydrase 2 (Homo sapiens) (UniProt P00918). In words: CAII small-molecule binders, profiling panel, biochemical, small-molecule microarray, Alexa647-labelled CAII (AID 1122). The settings on record: CAII-A647 binding fluorescence, higher = more signal.
A short description of assay [5]: COS7 lysate on small-molecule microarray, probe aHis, 635 nm (AID 1123).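 Note: z-score combines 667nm fluorescence intensity with signal-to-noise per printed compound spot.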 The settings on record: COS7 cell lysate, fluorescence, higher = more signal.
Assay [6] in a line: compound binding in COS7 lysate, probe aLAP1, primary screen, cell lysate, small-molecule microarray (AID 1124).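 Note: lysate comes from COS7 cells expressing LAP1 and is applied at 0.3 µg/mL; score merges spot fluorescence near 667 nm with signal-to-noise over triplicate slides.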 The settings on record: probe aLAP1, fluorescence, higher = more signal.
A further assay concerns Sam68 (KHDRBS1). Description: Sam68 small-molecule binders, primary screen, biochemical, small-molecule microarray, 635 nm fluorescence (AID 1125).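 Note: score merges 667 nm channel intensity with signal to noise over triplicate slides.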 The settings on record: small-molecule microarray binding, higher = more signal.
The subject of assay [7] is Chordin-like protein 2 (CHRDL2). Description: CHRDL2 small-molecule binders, primary screen, biochemical, small-molecule microarray, 635 nm fluorescence (AID 1126).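 Note: printed compound slides probed with Chrdl2 protein at 4 µg/mL for 1 h at 4 C; score merges 667 nm emission intensity with signal to noise over three replicate slides.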 The settings on record: small-molecule microarray binding, fluorescence 635 nm; higher = more signal.
In assay [8] the target is Concanavalin-A (Canavalia ensiformis) (UniProt P02866). Description: ConA small-molecule binders, primary screen, artefact control for SMM control protein annotation, biochemical, small-molecule microarray, Alexa647 label, 635 nm (AID 1127).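 Note: z combines 667 nm emission intensity with signal-to-noise across three replicate slides.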 The settings on record: ConA-A647 binding fluorescence, higher = more signal.
Concanavalin-A (Canavalia ensiformis), sequence (P02866 whole entry, looked up): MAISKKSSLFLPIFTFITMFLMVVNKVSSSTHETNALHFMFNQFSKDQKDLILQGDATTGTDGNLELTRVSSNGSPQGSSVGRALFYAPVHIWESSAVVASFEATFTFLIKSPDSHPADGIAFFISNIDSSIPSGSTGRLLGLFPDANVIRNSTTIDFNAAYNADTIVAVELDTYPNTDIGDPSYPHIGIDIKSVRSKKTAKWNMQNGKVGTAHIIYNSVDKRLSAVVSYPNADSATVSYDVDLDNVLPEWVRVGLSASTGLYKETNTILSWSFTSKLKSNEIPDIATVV
Assay [9] can be described thus: anti-His antibody binders, primary screen, artefact control for SMM control protein annotation, biochemical, small-molecule microarray, 635 nm fluorescence (AID 1128).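 Note: score merges feature fluorescence with signal-to-noise for each printed compound spot.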 The settings on record: anti-His Alexa647 antibody binding, higher = more signal.
Assay [10] has as its system Human papillomavirus type 1a E7 protein (residues 1-88). In words: HPV1a E7 small-molecule binders, primary screen, biochemical, small-molecule microarray, residues 1-88, 635 nm (AID 1129). The settings on record: small-molecule microarray binding, fluorescence 635 nm; higher = more signal.
Assay [11] concerns the target Focal adhesion kinase 1 (Homo sapiens) (UniProt Q05397). In words: small-molecule microarray binders of FAK, primary screen, biochemical, 635/667 nm fluorescence, BSA, DTT (AID 1130).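 Note: composite of spot emission at 667 nm and signal to noise over triplicate slides.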 The settings on record: PTK2 binding, 635 nm fluorescence, higher = more signal.
In assay [12] the test system is Fibrinogen (Alexa647-labelled). In words: fibrinogen binders on compound microarrays, profiling panel, artefact control for SMM control-protein annotation, biochemical, small-molecule microarray, 635/667 nm fluorescence (AID 1131).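 Note: z-score merges 667 nm fluorescence with per-spot signal-to-noise over triplicate slides.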 The settings on record: fibrinogen-A647 binding fluorescence, higher = more signal.
In assay [13] the target is Follistatin (Homo sapiens) (UniProt P19883). Description: follistatin binders on small-molecule microarrays, primary screen, biochemical, small-molecule microarray, 635/667 nm fluorescence (AID 1132). The settings on record: FST binding, 635 nm fluorescence, higher = more signal.
Follistatin (Homo sapiens), sequence (P19883 whole entry, looked up): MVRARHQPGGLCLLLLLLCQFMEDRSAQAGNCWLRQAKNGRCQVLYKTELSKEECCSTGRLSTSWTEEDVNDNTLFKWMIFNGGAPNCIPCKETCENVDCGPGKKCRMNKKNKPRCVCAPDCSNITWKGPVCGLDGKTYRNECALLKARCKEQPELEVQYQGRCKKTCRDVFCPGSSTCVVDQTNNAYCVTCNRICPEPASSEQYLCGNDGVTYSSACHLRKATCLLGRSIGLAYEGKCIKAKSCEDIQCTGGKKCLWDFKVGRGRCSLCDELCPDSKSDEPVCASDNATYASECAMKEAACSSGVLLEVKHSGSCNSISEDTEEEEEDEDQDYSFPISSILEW
Assay [14] has as its target Fibroblast growth factor 2 (Homo sapiens) (UniProt P09038). Description: FGF2 binders on small-molecule microarrays, primary screen, biochemical, small-molecule microarray, 635/667 nm fluorescence (AID 1133). The settings on record: small-molecule microarray binding, FGF2, fluorescence 635/667; higher = more signal.
A short description of assay [15]: mitochondrial membrane potential change in A549 cells, profiling panel, cell-based, JC-1 fluorescence, basal, 24 h, 100 nL (AID 1138).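 Note: A549 lung adenocarcinoma cells under basal conditions with no added stimulus; test concentration not given here.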 The settings on record: higher = more signal.
For a further assay, the system named is Lefty1. In words: Lefty1 binders on small-molecule microarrays, primary screen, biochemical, small-molecule microarray, 635/667 nm fluorescence (AID 1139). The settings on record: small-molecule microarray binding, fluorescence 635/667; higher = more signal.
Assay [16] concerns wheat germ agglutinin (Triticum aestivum), Alexa647-labelled. Description: wheat germ agglutinin binders on compound microarrays, profiling panel, artefact control for SMM control-protein annotation, biochemical, small-molecule microarray, 635/667 nm fluorescence (AID 1140).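 Note: score merges 667 nm feature emission with signal to noise over triplicate slides.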 The settings on record: WGA-A647 binding, 635 nm fluorescence, higher = more signal.
The target in assay [17] is Luciferin 4-monooxygenase (Photinus pyralis) (UniProt P08659). In words: firefly luciferase enzyme inhibitors, primary screen, biochemical, luminescence, purified enzyme, 2006 set (AID 1141).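 Note: cell-free assay with purified firefly luciferase at 100 ng per well in PBS; test concentration not given here.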 The settings on record: SteadyGlo luminescence, 30 min, higher = more signal, called active from +8 up or from −8 down.
Luciferin 4-monooxygenase (Photinus pyralis), sequence (P08659 whole entry, looked up): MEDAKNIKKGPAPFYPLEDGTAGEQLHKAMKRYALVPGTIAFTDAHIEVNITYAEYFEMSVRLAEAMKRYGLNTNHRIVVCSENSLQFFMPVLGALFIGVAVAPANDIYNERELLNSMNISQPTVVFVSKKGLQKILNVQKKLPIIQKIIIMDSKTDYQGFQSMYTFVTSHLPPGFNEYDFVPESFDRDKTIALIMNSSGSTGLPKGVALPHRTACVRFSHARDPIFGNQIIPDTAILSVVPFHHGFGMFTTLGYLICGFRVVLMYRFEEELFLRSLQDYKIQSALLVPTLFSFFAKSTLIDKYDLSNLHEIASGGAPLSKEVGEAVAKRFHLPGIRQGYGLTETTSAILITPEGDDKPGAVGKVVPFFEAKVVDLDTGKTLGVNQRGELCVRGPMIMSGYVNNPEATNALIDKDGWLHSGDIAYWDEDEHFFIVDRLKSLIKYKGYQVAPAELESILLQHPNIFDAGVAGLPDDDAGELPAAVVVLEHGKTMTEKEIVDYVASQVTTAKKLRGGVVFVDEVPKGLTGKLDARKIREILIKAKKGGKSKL

Focal adhesion kinase 1 (Homo sapiens), sequence (Q05397 whole entry, looked up): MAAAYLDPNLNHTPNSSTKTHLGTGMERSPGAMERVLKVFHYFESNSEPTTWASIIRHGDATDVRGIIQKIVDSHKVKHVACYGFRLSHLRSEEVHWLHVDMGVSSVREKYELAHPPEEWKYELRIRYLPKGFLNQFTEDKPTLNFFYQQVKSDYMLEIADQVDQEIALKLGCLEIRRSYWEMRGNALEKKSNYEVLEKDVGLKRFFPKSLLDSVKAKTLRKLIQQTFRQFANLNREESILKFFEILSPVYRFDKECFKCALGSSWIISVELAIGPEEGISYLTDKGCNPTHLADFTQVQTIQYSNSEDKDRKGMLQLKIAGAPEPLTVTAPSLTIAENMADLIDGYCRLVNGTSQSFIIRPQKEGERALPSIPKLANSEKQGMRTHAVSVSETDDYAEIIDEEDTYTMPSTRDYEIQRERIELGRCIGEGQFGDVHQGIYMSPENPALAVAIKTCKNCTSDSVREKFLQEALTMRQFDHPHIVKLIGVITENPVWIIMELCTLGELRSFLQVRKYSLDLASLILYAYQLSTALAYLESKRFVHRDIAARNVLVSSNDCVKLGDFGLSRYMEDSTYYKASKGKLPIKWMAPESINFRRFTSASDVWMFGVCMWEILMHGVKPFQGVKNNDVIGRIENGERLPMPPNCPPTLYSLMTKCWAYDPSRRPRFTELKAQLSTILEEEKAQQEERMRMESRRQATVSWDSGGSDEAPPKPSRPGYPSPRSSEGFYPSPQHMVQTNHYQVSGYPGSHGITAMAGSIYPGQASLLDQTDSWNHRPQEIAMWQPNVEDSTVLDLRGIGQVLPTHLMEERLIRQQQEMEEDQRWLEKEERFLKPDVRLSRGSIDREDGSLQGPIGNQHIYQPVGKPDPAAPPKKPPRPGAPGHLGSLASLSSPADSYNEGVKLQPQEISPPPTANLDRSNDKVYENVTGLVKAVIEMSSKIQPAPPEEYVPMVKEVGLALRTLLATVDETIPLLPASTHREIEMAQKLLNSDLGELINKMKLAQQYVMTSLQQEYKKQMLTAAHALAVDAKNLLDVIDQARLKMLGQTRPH
Albumin (Bos taurus), sequence (P02769 whole entry, looked up): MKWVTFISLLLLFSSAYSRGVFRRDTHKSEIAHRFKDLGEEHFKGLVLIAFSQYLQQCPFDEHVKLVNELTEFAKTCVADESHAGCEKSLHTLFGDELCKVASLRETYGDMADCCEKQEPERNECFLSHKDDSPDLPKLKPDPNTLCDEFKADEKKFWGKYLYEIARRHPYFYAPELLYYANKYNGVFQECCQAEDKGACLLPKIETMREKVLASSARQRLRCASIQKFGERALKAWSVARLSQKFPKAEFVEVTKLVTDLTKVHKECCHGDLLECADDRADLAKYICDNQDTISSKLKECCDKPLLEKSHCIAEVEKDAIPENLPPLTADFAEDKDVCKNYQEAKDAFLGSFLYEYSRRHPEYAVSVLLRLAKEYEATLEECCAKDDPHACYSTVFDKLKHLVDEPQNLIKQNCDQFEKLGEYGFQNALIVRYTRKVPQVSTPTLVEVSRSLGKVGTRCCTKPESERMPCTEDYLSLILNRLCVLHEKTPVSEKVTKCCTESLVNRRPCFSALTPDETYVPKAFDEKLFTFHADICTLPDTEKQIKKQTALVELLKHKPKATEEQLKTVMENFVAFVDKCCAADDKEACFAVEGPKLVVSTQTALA
Fibroblast growth factor 2 (Homo sapiens), sequence (P09038 whole entry, looked up): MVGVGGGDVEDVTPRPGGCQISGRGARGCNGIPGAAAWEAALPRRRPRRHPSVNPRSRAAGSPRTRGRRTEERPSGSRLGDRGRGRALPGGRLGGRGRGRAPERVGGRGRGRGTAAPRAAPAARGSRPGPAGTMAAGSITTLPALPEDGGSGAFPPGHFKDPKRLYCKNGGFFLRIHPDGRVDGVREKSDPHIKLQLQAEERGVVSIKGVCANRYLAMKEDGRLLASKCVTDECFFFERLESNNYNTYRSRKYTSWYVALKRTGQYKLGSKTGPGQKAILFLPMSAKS

Turning to `CCOC(=O)CCN1C(=O)[C@H]2[C@H]3[C@H](O)[C@H](O)CC(=NO[C@@H]4O[C@H](CO)[C@@H](O)[C@H](O)[C@H]4O)[C@@H]3CC[C@H]2C1=O`, the composite z-score in the assay with Albumin (Bos taurus) is 0.83; in assay [2], 0.207; in [3] it was -0.0698; in [4], 0.381; in assay [5], 0.279; in assay [6], -0.0046. Moreover, the composite z-score in the assay with Sam68 (KHDRBS1) worked out at 1.3; in [7], 1.04; in assay [8], 0.322; in assay [9] it was 0.818; in [10], 1.12; in [11] it was 0.118. Further, the composite z-score in [12] was 0.854; in assay [13] it was 1.22; in assay [14], 1.22; with Lefty1, 1.4; in [16] it was 0.829. Besides, the composite Z-score in assay [1] is 0.397 (inactive). Moreover, the results for the z-score in [15] and in assay [17] were -0.102 and -0.115 (inactive), respectively.

With `CCOC(=O)[C@H](CC(C)C)NC(=O)CCC1CC(OC(=O)NCc2ccc3c(c2)OCO3)CC2(CCCC(COC(=O)NCCOc3ccccc3)O2)O1` (stereo not given in full), the composite z-score with Albumin (Bos taurus) is 0.232; in assay [2], 0.0469; in assay [3] it was -0.178; in [4] it was 0.166; in assay [5] it was 1.22; in assay [6], -0.248. For the same compound, the composite z-score in the assay on Sam68 (KHDRBS1) is 1.33; in assay [7], 0.99; in assay [8], 1.14; in [9] it was 0.424; in [10], 1.17; in assay [11], 0.0776. Further, the composite z-score in assay [12] was 1.01; in assay [13] it was 0.829; in [14], 0.846; in the assay on Lefty1, 1.61; in assay [16], 0.598. Also, the composite Z-score in assay [1] was -0.198 (inactive). The results for the z-score in [15] and in [17] were 0.574 and 0.547 (inactive), respectively.

As to `COC(=O)[C@H](C)NC(=O)CC=C[C@@H](C)[C@@H]1C=C[C@H](O)[C@@H](CO)O1`, the composite z-score in the assay with Albumin (Bos taurus) is -0.453; in [2] it was -0.0932; in assay [3] it was -0.237; in assay [4], -0.114; in assay [5] it was -0.346; in [6] it was -0.0681. For the same compound, the composite z-score is 0.457 in the assay on Sam68 (KHDRBS1); 1.33 in assay [7]; -0.174 in assay [8]; 0.0816 in [9]; 0.228 in assay [10]; -0.118 in assay [11]. In addition, the composite z-score in assay [12] was -0.0588; in [13] it was 1.14; in assay [14], 1; in the assay on Lefty1, 1.39; in [16] it was -0.28. Also, the composite Z-score in assay [1] is -0.0756 (inactive). Also, the z-score was -0.142 in assay [15] and 0.374 (inactive) in [17].

Regarding `C[C@H]1CC[C@@H](C(=O)O)N[C@@H]1c1cccc(N2CCCC2=O)c1`, the composite z-score with Albumin (Bos taurus) was -0.0315; in assay [2], -0.173; in assay [3], -0.14; in assay [4] it was -0.192; in assay [5], -0.101; in [6], -0.127. Besides, the composite z-score with Sam68 (KHDRBS1) was 0.0706; in [7] it was 0.456; in assay [8] it was 0.116; in assay [9] it was -0.0817; in assay [10] it was 0.675; in assay [11], -0.0555. Also, the composite z-score is 0.25 in [12]; 0.412 in assay [13]; 0.229 in assay [14]; 0.132 with Lefty1; -0.368 in assay [16]. In addition, the composite Z-score in [1] is -0.38 (inactive). In addition, the z-score was 1.21 in assay [15] and -1.21 (inactive) in assay [17].

Consider `CCc1cc2c(nc1CC)CCN(CCC(C)=NO[C@@H]1O[C@H](COC(C)=O)[C@@H](OC(C)=O)[C@H](OC(C)=O)[C@H]1OC(C)=O)C2`, for which the composite z-score was 0.314 in the assay with Albumin (Bos taurus); 0.105 in assay [2]; -0.0527 in assay [3]; 0.0275 in assay [4]; 1.34 in assay [5]; 0.388 in [6]. The composite z-score with Sam68 (KHDRBS1) was determined as 1.32; in [7], 0.922; in [8], 0.571; in assay [9] it was 0.0815; in assay [10], 0.286; in [11], 0.0487. Moreover, the composite z-score in assay [12] is 0.816; in assay [13] it was 1.03; in [14] it was 0.559; in the assay on Lefty1 it was 1.42; in [16], 0.167. In addition, the composite Z-score in assay [1] was -0.0798 (inactive). The z-score in [15] was -0.766; in assay [17], 1.03 (inactive).

Take `CCOC(=O)[C@H](Cc1ccccc1)NC(=O)CCC1CC(OC(=O)NCc2cccc3ccccc23)CC2(CCCC(COC(=O)NCCOc3ccccc3)O2)O1` (stereo not given in full): the composite z-score with Albumin (Bos taurus) is 0.0423; in assay [2], -0.16; in assay [3] it was -0.0859; in assay [4], 0.391; in assay [5] it was 1.05; in [6], 0.132. Moreover, the composite z-score came to 1.24 with Sam68 (KHDRBS1); 0.439 in assay [7]; 1.12 in assay [8]; 1.39 in assay [9]; 1.01 in [10]; 0.227 in assay [11]. Further, the composite z-score in assay [12] was 0.725; in assay [13] it was 0.485; in assay [14] it was 0.279; with Lefty1, 0.573; in assay [16], 0.268. Further, the composite Z-score in [1] is 0.19 (inactive). Further, the z-score was -0.16 in assay [15] and 1.13 (inactive) in assay [17].
